Test results: PubChem BioAssay (NCATS)
Records with an inconclusive call do not appear. Calls of active or inactive are those of the source. Calls come from the whole dose curve; as a rule, active = well fitted inhibition curve with a large enough effect; inconclusive = small, poorly fitted or top-dose-only effect; inactive = flat fitted curve, though single readings scatter.

Key:
Assay in all cases: qHTS profiling for inhibitors of Plasmodium falciparum proliferation (AID 504749); note: nearly all actives have a fitted effect of over 60% in size
CP256 = conditions: P. falciparum in erythrocytes, SYBR Green DNA, 72 h; series mostly up to 28.7 µM
Procedure, shortened: (§1)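 Readout was DNA-dye fluorescence from lysed cultures, ex 485/em 535 nm. Parasitized red cells had grown 72 h with compound; data scaled between 0.29 uM artemisinin and DMSO wells and corrected using vehicle-only plates.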

CP260 = conditions: P. falciparum in erythrocytes, SYBR Green DNA, 72 h; series mostly up to 28.7 µM
Procedure, shortened: as §1

CP265 = conditions: P. falciparum in erythrocytes, SYBR Green DNA, 72 h; series mostly up to 12.8 µM
Procedure, shortened: as §1

CP266 = conditions: P. falciparum in erythrocytes, SYBR Green DNA, 72 h; series mostly up to 12.8 µM
Procedure, shortened: as §1

CP268 = conditions: P. falciparum in erythrocytes, SYBR Green DNA, 72 h; series mostly up to 28.7 µM
Procedure, shortened: as §1

CP269 = conditions: P. falciparum in erythrocytes, SYBR Green DNA, 72 h; series mostly up to 28.7 µM
Procedure, shortened: as §1

CP286 = conditions: P. falciparum in erythrocytes, SYBR Green DNA, 72 h; series mostly up to 28.7 µM
Procedure, shortened: as §1

CP291 = conditions: P. falciparum in erythrocytes, SYBR Green DNA, 72 h; series mostly up to 28.7 µM
Procedure, shortened: as §1

CP297 = conditions: P. falciparum in erythrocytes, SYBR Green DNA, 72 h; series mostly up to 28.7 µM
Procedure, shortened: as §1

CP305 = conditions: P. falciparum in erythrocytes, SYBR Green DNA, 72 h; series mostly up to 28.7 µM
Procedure, shortened: as §1

CP315 = conditions: P. falciparum in erythrocytes, SYBR Green DNA, 72 h; series mostly up to 28.7 µM
Procedure, shortened: as §1

CP325 = conditions: P. falciparum in erythrocytes, SYBR Green DNA, 72 h; series mostly up to 28.7 µM
Procedure, shortened: as §1

CP329 = conditions: P. falciparum in erythrocytes, SYBR Green DNA, 72 h; series mostly up to 28.7 µM
Procedure, shortened: as §1

DFO2036 = conditions: P. falciparum in erythrocytes, SYBR Green DNA, 72 h; series mostly up to 28.7 µM
Procedure, shortened: as §1

DIV14 = conditions: P. falciparum in erythrocytes, SYBR Green DNA, 72 h; series mostly up to 28.7 µM
Procedure, shortened: as §1

DIV17 = conditions: P. falciparum in erythrocytes, SYBR Green DNA, 72 h; series mostly up to 28.7 µM
Procedure, shortened: as §1

DIV30 = conditions: P. falciparum in erythrocytes, SYBR Green DNA, 72 h; series mostly up to 28.7 µM
Procedure, shortened: as §1

Dd2 = conditions: P. falciparum in erythrocytes, SYBR Green DNA, 72 h; series mostly up to 28.7 µM
Procedure, shortened: as §1

ECU = conditions: P. falciparum in erythrocytes, SYBR Green DNA, 72 h; series mostly up to 28.7 µM
Procedure, shortened: as §1

FAB9 = conditions: P. falciparum in erythrocytes, SYBR Green DNA, 72 h; series mostly up to 28.7 µM
Procedure, shortened: as §1

GB4 = conditions: P. falciparum in erythrocytes, SYBR Green DNA, 72 h; series mostly up to 28.7 µM
Procedure, shortened: as §1

HB3 = conditions: P. falciparum in erythrocytes, SYBR Green DNA, 72 h; series mostly up to 28.7 µM
Procedure, shortened: as §1

ICS = conditions: P. falciparum in erythrocytes, SYBR Green DNA, 72 h; series mostly up to 28.7 µM
Procedure, shortened: as §1

N140 = conditions: P. falciparum in erythrocytes, SYBR Green DNA, 72 h; series mostly up to 28.7 µM
Procedure, shortened: as §1

P93_24 = conditions: P. falciparum in erythrocytes, SYBR Green DNA, 72 h; series mostly up to 28.7 µM
Procedure, shortened: as §1

P94_40 = conditions: P. falciparum in erythrocytes, SYBR Green DNA, 72 h; series mostly up to 28.7 µM
Procedure, shortened: as §1

PAD = conditions: P. falciparum in erythrocytes, SYBR Green DNA, 72 h; series mostly up to 28.7 µM
Procedure, shortened: as §1

PC15 = conditions: P. falciparum in erythrocytes, SYBR Green DNA, 72 h; series mostly up to 28.7 µM
Procedure, shortened: as §1

PC26 = conditions: P. falciparum in erythrocytes, SYBR Green DNA, 72 h; series mostly up to 28.7 µM
Procedure, shortened: as §1

PC49 = conditions: P. falciparum in erythrocytes, SYBR Green DNA, 72 h; series mostly up to 28.7 µM
Procedure, shortened: as §1

SC27B = conditions: P. falciparum in erythrocytes, SYBR Green DNA, 72 h; series mostly up to 28.7 µM
Procedure, shortened: as §1

TAB109 = conditions: P. falciparum in erythrocytes, SYBR Green DNA, 72 h; series mostly up to 12.8 µM
Procedure, shortened: as §1

TAB113 = conditions: P. falciparum in erythrocytes, SYBR Green DNA, 72 h; series mostly up to 28.7 µM
Procedure, shortened: as §1

TAB165 = conditions: P. falciparum in erythrocytes, SYBR Green DNA, 72 h; series mostly up to 28.7 µM
Procedure, shortened: as §1

W2 = conditions: P. falciparum in erythrocytes, SYBR Green DNA, 72 h; series mostly up to 12.8 µM
Procedure, shortened: as §1
Potency is the fitted concentration of half-maximal effect.

In the case of `CO[C@@H](COC(N)=O)C1=C(N2CC2)C(=O)C(C)=C(N2CC2)C1=O`, the Potency (CP256) is reported as 1410 nM (active), the Potency (CP260) is reported as 1000 nM (active) and the Potency (CP265) is reported as 708 nM (active). For the same compound, the Potency (CP266) was 3790 nM (active), the Potency (CP268) was 3010 nM (active) and the Potency (CP269) was 953 nM (active). The Potency (CP286) was 1120 nM (active), the Potency (CP291) was 1350 nM (active) and the Potency (CP297) was 1690 nM (active). For the same compound, the Potency (CP305) was 1900 nM (active), the Potency (CP315) was 3380 nM (active) and the Potency (CP325) was 3010 nM (active). The Potency (CP329) was 1510 nM (active), the Potency (DFO2036) was 794 nM (active) and the Potency (DIV14) was 1510 nM (active). The Potency (DIV17) was 1900 nM (active), the Potency (DIV30) was 3010 nM (active) and the Potency (Dd2) was 891 nM (active). The Potency (ECU) was 2000 nM (active), the Potency (FAB9) was 7940 nM (active) and the Potency (GB4) was 1510 nM (active). For the same compound, the Potency (HB3) was 2000 nM (active), the Potency (ICS) was 1000 nM (active) and the Potency (N140) was 1260 nM (active). The Potency (P93_24) was 1120 nM (active), the Potency (P94_40) was 1120 nM (active) and the Potency (PAD) was 1260 nM (active). For the same compound, the Potency (PC15) was 2820 nM (active), the Potency (PC26) was 1900 nM (active) and the Potency (PC49) was “inactive”. The Potency (SC27B) was 1260 nM (active), the Potency (TAB109) was 1120 nM (active) and the Potency (TAB113) was 1260 nM (active). The Potency (TAB165) was 708 nM (active) and the Potency (W2) was 301 nM (active).
